Screening data deposited in PubChem BioAssay by National Center for Advancing Translational Sciences (NCATS).
Sampled rows, rich in hits. Any-hit rate of the full collection: about 5.3%.
LASV entry inh: inhibitors of Lassa virus binding or cell entry. actives 1.2% (n = 300,000). Lassa virus pseudotype entry inhibition, cell reporter. Potency, µM (series often up to 37.9 µM), hits mostly inhibitors; calls by dose curve; tested in HEK293 cells; note: nearly all actives have a fitted effect of over 50% in size
Vaccinia Venus: vaccinia inhibition (Venus reporter); Vaccinia virus Venus reporter expression, fluorescence; actives 0.46% (n = 330,000); Potency, µM (top dose mostly 36.5 µM), usual class: inhibitors; calls by dose curve; tested in A549 cells; note: nearly all actives have a fitted effect of over 30% in size
MARV entry inh: blocks Marburg virus binding to or entry into cells | Marburg virus pseudotyped entry inhibition, cell reporter | actives 1.8% (n = 300,000) | Potency, µM (highest dose often 37.8 µM), most hits filed as inhibitors; calls by dose curve; tested in HEK293 cells
FMDV inh: antivirals against foot and mouth disease virus. FMDV antiviral cell-based qHTS. Potency, µM (titrated, usually from 57.9 µM), usual class: inhibitors. actives 1.2% (n = 410,000). AID 1159524; calls by dose curve; tested in HEK293T cells; note: read-out not given here; nearly all actives have a fitted effect of over 45% in size
VACV mCherry inh: inhibitors of vaccinia virus infection (mCherry reporter signal). Vaccinia virus mCherry reporter infection, fluorescence. Potency, µM (titrated, usually from 36.5 µM), actives largely listed as inhibitors. actives 0.63% (n = 310,000). AID 720579; calls by dose curve; tested in A549 cells; note: nearly all actives have a fitted effect of over 35% in size
HCV inh: blocks hepatitis C virus | Huh7.5.1 HCVcc-Cre infection, luciferase reporter, 44 h | Potency, µM (doses to about 41.8 µM), most hits filed as inhibitors | actives 3.4% (n = 340,000); active = well fitted inhibition curve with a large enough effect; inconclusive = small, poorly fitted or top-dose-only effect, or another doubt; inactive = no such curve, though single readings can be large or run the other way
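Cells (1,000/well) were plated 4 h before compound, then infected with HCVcc-Cre virus (~0.5 moi). After 44 h further culture, infection was read as luciferase luminescence following a 15 min substrate incubation at room temperature.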
Of the large screens only hits and unclear results are named; the others gave an inactive call.

O=C(C[n+]1ccc(-c2cc(C(=O)Nc3cccc(C(F)(F)F)c3)c3ccccc3n2)cc1)c1cccc([N+](=O)[O-])c1	MARV entry inh inconclusive, FMDV inh inconclusive, HCV inh 13µM
CC(O)CNCCNCc1c(OCc2ccccc2)ccc2ccccc12 (centres undefined)	LASV entry inh 9.2µM, MARV entry inh inconclusive, HCV inh inconclusive (no result: FMDV inh)
COc1ccc(C)cc1NC(=O)Cn1c(=O)oc2cc(S(=O)(=O)N3CCCCCC3)ccc21	none (no result: MARV entry inh, HCV inh)
CC(=O)NC12CC3CC(C1)CC(C(=O)N(C)CC(=O)Nc1ccccc1Cl)(C3)C2	none
COc1ccc2nc(C)c3c(c2c1)OC(C)C3 (centres undefined)	none (no result: VACV mCherry inh)
Cc1ccc(NC(=O)Cn2c(=O)n(CCC(C)C)c(=O)c3cccnc32)cc1C	none (no result: LASV entry inh, HCV inh)
CCOC(=O)c1sc(NC(=O)c2ccc(S(=O)(=O)N(C)C)cc2)cc1C	FMDV inh inconclusive, HCV inh 11µM (no result: Vaccinia Venus, VACV mCherry inh)
C(=NNc1ccc2ccccc2n1)c1ccccn1	Vaccinia Venus inconclusive, FMDV inh 7.9µM, VACV mCherry inh 1.8µM (no result: LASV entry inh, MARV entry inh, HCV inh)
O=C(c1ccco1)N1CCN(c2nc(C3CC3)nc3sc4c(c23)CCCC4)CC1	MARV entry inh inconclusive, FMDV inh inconclusive, HCV inh inconclusive
COc1ccc2nc(-c3ccccc3)nc(C3CCCCC3)c2c1	HCV inh inconclusive (no result: LASV entry inh, MARV entry inh)
CCCc1nc2c3ccccc3ccn2c1Cc1cccc(F)c1	none (no result: LASV entry inh, MARV entry inh, HCV inh)
CCC1(C2CCN(Cc3ccc(C)s3)CC2)NC(=O)N(CC2COc3ccccc3O2)C1=O (centres undefined)	none (no result: LASV entry inh, MARV entry inh, HCV inh)
CCCCN1CC(COCc2ccccc2)Oc2cccc(OCCN3C(=O)[C@@H]4[C@H](C3=O)C3C=C[C@H]4C3)c2S1(=O)=O (some centres undefined)	HCV inh 10µM (no result: LASV entry inh, MARV entry inh)
CCOC(=O)c1ccc2nc(C)c3c(c2c1)OC(C)C3 (centres undefined)	HCV inh 10µM (no result: VACV mCherry inh)
O=C(Nc1ccc(N2CCC(N3CCCCC3)CC2)c(C(=O)O)c1)c1ccccc1	none (no result: MARV entry inh, HCV inh)
CCOC(=O)CSc1nc(-c2ccc(F)cc2)cc(C(F)(F)F)c1C#N	FMDV inh 32µM (no result: HCV inh)
CCNC(=O)/C(C#N)=C/c1c(N2CCCCCC2)nc2c(C)cccn2c1=O	LASV entry inh 8.9µM, Vaccinia Venus inconclusive, MARV entry inh inconclusive, VACV mCherry inh inconclusive, HCV inh inconclusive
O=C(CCCSc1nnc(SCCCC(=O)c2ccc(F)cc2)s1)c1ccc(F)cc1	LASV entry inh inconclusive, Vaccinia Venus 11µM, MARV entry inh inconclusive, VACV mCherry inh inconclusive, HCV inh 10µM (no result: FMDV inh)
CC(C)c1c(O)ccc2c1CC[C@H]1C(C)(C)CCC[C@]21C	Vaccinia Venus inconclusive, FMDV inh inconclusive, HCV inh 2µM (no result: LASV entry inh, MARV entry inh)
CC(C)NS(=O)(=O)c1ccc(OCC(=O)N2CCCC2)c(Cl)c1	none
Cc1cc(C(=O)CSc2nnc(Nc3ccccc3F)s2)c(C)n1CC1CCCO1 (centres undefined)	FMDV inh inconclusive, HCV inh 6.3µM
Cc1nc(N2CCN(C(=O)c3ccco3)CC2)c2c3c(sc2n1)CC(C)CC3 (centres undefined)	LASV entry inh inconclusive, MARV entry inh 13µM, FMDV inh inconclusive, HCV inh 13µM (no result: Vaccinia Venus, VACV mCherry inh)
CC(C)(C)c1ccc(/C=N/NC(=O)c2ccccn2)cc1	LASV entry inh inconclusive, MARV entry inh 3.2µM, HCV inh inconclusive
CC(=O)Nc1ccc(NC(=O)c2csc([C@@H]3C[C@H](O)[C@@H](CO)O3)n2)cc1	none (no result: LASV entry inh, MARV entry inh, HCV inh)
COc1ccc2nc3cc(Cl)ccc3c(Nc3cc(C(C)C)c(O)cc3C)c2c1	LASV entry inh inconclusive, Vaccinia Venus inconclusive, MARV entry inh 11µM, FMDV inh inconclusive, VACV mCherry inh inconclusive, HCV inh 11µM
C=CCOc1ccc(CN(C)CC(O)COc2cccc3ccccc23)cc1 (centres undefined)	LASV entry inh inconclusive, MARV entry inh inconclusive, HCV inh 32µM
C/C(=N\NC(=O)C(c1ccccc1)c1ccccc1)c1ccc(O)cc1	none (no result: LASV entry inh, Vaccinia Venus, MARV entry inh, VACV mCherry inh)
CCOC(=O)c1cccc(NC(=O)NCc2ccc3c(c2)CCN3C(=O)c2ccccc2)c1	LASV entry inh inconclusive, Vaccinia Venus inconclusive, FMDV inh 40µM, VACV mCherry inh inconclusive (no result: MARV entry inh, HCV inh)
CC(C)c1oc(=O)cc2c1[C@@H](O)[C@H]1OC(=O)[C@@]3(C)CC[C@@H](O)[C@@]2(C)C13 (some centres undefined)	LASV entry inh inconclusive, Vaccinia Venus 4µM, MARV entry inh inconclusive, FMDV inh inconclusive, VACV mCherry inh inconclusive, HCV inh inconclusive
Cc1cc(C(=O)COC(=O)c2ccc(O)cc2)c(C)n1CC1CCCO1 (centres undefined)	MARV entry inh inconclusive, HCV inh inconclusive (no result: LASV entry inh)
O=C(Nc1ccc(Oc2ccccc2)cc1)c1csc([C@@H]2O[C@H](CO)[C@@H](O)[C@H]2O)n1	FMDV inh 16µM (no result: LASV entry inh, MARV entry inh, HCV inh)
Cc1ccccc1CN(C)CCS(=O)(=O)c1cc(Cl)ccc1Cl	Vaccinia Venus inconclusive, VACV mCherry inh 5µM
OCCCc1cn(-c2ccccc2)c2ccccc12	HCV inh 10µM
COc1ccccc1Nc1nc(-c2ccccc2)nc2ccccc12	HCV inh 10µM (no result: LASV entry inh, Vaccinia Venus, MARV entry inh, VACV mCherry inh)
O=C(NCc1ccccc1Cl)c1ccc(NC(=O)N2CCCCc3ccccc32)cc1	LASV entry inh inconclusive (no result: MARV entry inh, HCV inh)
COC(=O)C(C(C)=O)[C@@H](NC(=O)NCc1ccccc1)c1ccccc1 (some centres undefined)	none (no result: LASV entry inh, Vaccinia Venus, FMDV inh, VACV mCherry inh, HCV inh)
Cc1cc(OCC(=O)Nc2ccc(S(=O)(=O)N3CCN(C)CC3)cc2)cc(C)c1Cl	MARV entry inh inconclusive, HCV inh 11µM
Cc1cccn2c(=O)c(C(=O)NCCc3ccccc3)cnc12	LASV entry inh inconclusive (no result: MARV entry inh, HCV inh)
CCC(/C=C1\Sc2ccc(OC)cc2N1CC)=C\c1sc2ccc(OC)cc2[n+]1CCCS(=O)(=O)[O-]	LASV entry inh inconclusive, MARV entry inh inconclusive, FMDV inh 18µM, HCV inh inconclusive (no result: Vaccinia Venus, VACV mCherry inh)
CC1(C)CC(=O)C2=C(C1)NC(SCC(=O)Nc1ccccc1)=C(C#N)C21CCCCC1	MARV entry inh inconclusive, FMDV inh 28µM, HCV inh inconclusive (no result: VACV mCherry inh)
Cc1oc2ncn(C)c(=O)c2c1C(=O)Nc1ccc(F)cc1	none (no result: HCV inh)
Cc1nc2ccccc2n1CC(O)COCC1CC=CCC1 (centres undefined)	Vaccinia Venus inconclusive, FMDV inh inconclusive, HCV inh 11µM (no result: VACV mCherry inh)
COCCNC(=O)C1(C)CCCN(Cc2csc(-c3ccc(Cl)cc3)n2)C1 (centres undefined)	none (no result: LASV entry inh, MARV entry inh, HCV inh)
C(=N\Nc1nc2ccccc2s1)/c1ccccn1	LASV entry inh 0.89µM, Vaccinia Venus inconclusive, MARV entry inh inconclusive, FMDV inh 3.5µM, VACV mCherry inh 13µM, HCV inh 1.8µM
COc1cc2c(cc1OC)C(c1cc(-c3cc(Cl)ccc3Cl)oc1C)=NCC2	none (no result: LASV entry inh, MARV entry inh, FMDV inh, HCV inh)
COc1ccc(NC(=O)CSc2c3c(nc4ccccc24)CCCC3)c(OC)c1	LASV entry inh inconclusive, MARV entry inh inconclusive, FMDV inh 35µM
O=C(Nc1cc2c3c(c1)C1CCCC1CN3CC1CCCC21)c1ccccc1 (centres undefined)	HCV inh 16µM (no result: Vaccinia Venus, VACV mCherry inh)
CCn1c(Cn2nnc(-c3ccccc3)n2)nnc1SCC(=O)Nc1cccc(C(C)=O)c1	HCV inh 35µM (no result: FMDV inh)
CCc1ccc(CNCc2ccc(OCC(O)CN(C)Cc3ccccc3)cc2)nc1 (centres undefined)	VACV mCherry inh inconclusive, HCV inh 11µM (no result: LASV entry inh, MARV entry inh)
CCOC(=O)c1cc(-c2ccccc2)n(CCC(=O)NCCc2ccccc2)c1C	LASV entry inh 11µM (no result: MARV entry inh, HCV inh)
